The text below walks through data of PubChem BioAssay (NCATS).

The test system of one test is NIH3T3. The test is described as follows: qHTS assay to identify novel small-molecules to repurpose for Merkel cell carcinoma treatment (AID 1296009). Note: nearly all actives have a fitted effect of over 60% in size. The conditions noted are these: MCC and control cell lines, CellTiter-Glo viability, 72 h; at 44.8 µM (top of the series) unless noted. Put shortly:
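Cells were incubated with compound for 72 hr at 37 degree celsius before CellTiter-Glo addition. Luminescence was normalized with no-cell wells as full cytotoxicity and DMSO as baseline.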
For orientation: In qHTS, concentration-response curves come from the screen itself.

In a further test the test system is C33A. The test is described as follows: Primary qHTS to identify gynecologic anti-cancer compounds using libraries of approved drugs and bioactive compounds (AID 1345084). Note: nearly all actives have a fitted effect of over 55% in size. Note: potency is the fitted concentration of half-maximal effect. The note with it: Gynecologic cancer cell panel viability, ATPlite luminescence, 48 h; series mostly up to 57.5 µM. The procedure, abridged: (§1)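 ATP-based viability (ATPlite), 1,000 cells/well, 16 h pre-incubation, 48 h compound at 37 C, 5% CO2, 15 min RT before read.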

The test system of a further test is CAOV3. The test is described as above. The note with it: Gynecologic cancer cell panel viability, ATPlite luminescence, 48 h; series mostly up to 57.5 µM. The procedure, abridged:
as §1

For a further test, the system named is CASKI. Described as above. The note with it: Gynecologic cancer cell panel viability, ATPlite luminescence, 48 h; series mostly up to 57.5 µM. Put shortly:
as §1
In general terms: ATP-based viability assays read luminescence as a measure of living cells.

Another test concerns Es-2. Described as above. The conditions noted are these: Gynecologic cancer cell panel viability, ATPlite luminescence, 48 h; series mostly up to 57.5 µM. Put shortly:
as §1

In a further test the test system is HeLa. The description is as above. The conditions noted are these: Gynecologic cancer cell panel viability, ATPlite luminescence, 48 h; series mostly up to 57.5 µM. The procedure, abridged: as §1
In another test the test system is Hek293T. The test is described as above. The conditions noted are these: Gynecologic cancer cell panel viability, ATPlite luminescence, 48 h, control line for the selectivity index; series mostly up to 57.5 µM. The procedure, abridged: as §1
The test system of the next test is JEG-3. The description is as above. The conditions noted are these: Gynecologic cancer cell panel viability, ATPlite luminescence, 48 h; series mostly up to 57.5 µM. Put shortly:
as §1

The next test relates to OV90. Described as above. The conditions noted are these: Gynecologic cancer cell panel viability, ATPlite luminescence, 48 h; series mostly up to 57.5 µM. Put shortly: as §1
The next test relates to PA-1. The test is described as above. The note with it: Gynecologic cancer cell panel viability, ATPlite luminescence, 48 h; series mostly up to 57.5 µM. The procedure, abridged:
as §1

The test system of the next test is Tov-21-G. The test is described as above. The conditions noted are these: Gynecologic cancer cell panel viability, ATPlite luminescence, 48 h; series mostly up to 57.5 µM. Put shortly: as §1
In a further test the test system is Tov112D. Described as above. The note with it: Gynecologic cancer cell panel viability, ATPlite luminescence, 48 h; series mostly up to 57.5 µM. The procedure, abridged:
as §1

Another test relates to SKOV3. Described as above. The note with it: Gynecologic cancer cell panel viability, ATPlite luminescence, 48 h; series mostly up to 57.5 µM. Put shortly:
as §1

SMILES strings stand for the structures. Records with an inconclusive call do not appear. Values without a mark were called inactive. Active and inactive are the calls of the source. Calls come from the whole dose curve; as a rule, active = well fitted curve in the direction sought with a large enough effect; inconclusive = small, poorly fitted or top-dose-only effect, or another doubt; inactive = no such curve, though single readings can be large; an effect the other way counts as inactive or inconclusive. Where a SMILES comes first, the peptide text is derived from it.

With `C[C@H]1[C@@H](O)[C@H](O)C2[C@]3(C)C([C@@H](O)[C@H]4OC(=O)[C@@H]1[C@@]24C)[C@](C)(O)C=C[C@H]3O[C@@H]1O[C@H](CO)[C@@H](O)[C@H](O)[C@H]1O` (some centres undefined), in the test on NIH3T3, the outcome is “inactive [at 17.4 µM]”. Also, the Potency entry with C33A, in the test on CAOV3, in the test on Es-2, with HeLa, in the test on Hek293T and in the test on JEG-3 was “inactive” throughout. For the same compound, the Potency result in the test on OV90, in the test on PA-1, in the test on Tov-21-G and with Tov112D was “inactive” each time. For the same compound, the compound was called inactive in the test on CASKI.
For `CC(C)c1ccc2c(c1)[C@H](O)CC1[C@@](C)(C(=O)O)CCC[C@]21C` (some centres undefined), the result with NIH3T3 and in the test with CASKI was inactive. In addition, the Potency result with C33A, with CAOV3, with Es-2, in the test on HeLa, with Hek293T and in the test with JEG-3 was “inactive” throughout. Moreover, the Potency result in the test on OV90, with PA-1, with Tov-21-G and with Tov112D was “inactive” throughout.
For `O=C(/C=C/c1ccc(O)c(O)c1)O[C@H]1[C@H](OC2CCCCC2O)O[C@H](CO)[C@@H](O)[C@@H]1O` (some centres undefined), the outcome in the test on NIH3T3 is “inactive [at 17.4 µM]”. Further, the Potency entry in the test on C33A, in the test on CAOV3, in the test on Es-2, with Hek293T, in the test with JEG-3 and with OV90 was “inactive” throughout. Also, the Potency entry in the test on Tov-21-G and with Tov112D was “inactive” throughout. For the same compound, in the test with CASKI, the compound was classed as inactive. Further, in the test on HeLa, the Potency was 11.2 µM (active).
For `FC(F)(F)Oc1ccc(-c2ccc3nnc(C(F)(F)F)n3c2)cc1`, the call with NIH3T3 and in the test with CASKI was inactive. Besides, the Potency result in the test on C33A, in the test with CAOV3, in the test with Es-2, with Hek293T, with JEG-3 and in the test on OV90 was “inactive” each time. Also, the Potency entry with PA-1, in the test with SKOV3, in the test on Tov-21-G and in the test with Tov112D was “inactive” in each case.
Consider `C[C@@H]1C[C@H]2OC(=O)[C@@]3(C)CCC[C@](C)(C23)[C@@]1(O)CCC1=CC(=O)OC1O` (some centres undefined), for which the compound was classed as inactive with NIH3T3 and with CASKI. Besides, the Potency entry with C33A, in the test on CAOV3, with Es-2, in the test with HeLa, in the test on Hek293T and in the test on JEG-3 was “inactive” in each case. Also, the Potency result with OV90, in the test on PA-1, in the test on Tov-21-G and in the test on Tov112D was “inactive” throughout.
As for `COc1cc(C[C@@]2(O)CO[C@@H](c3ccc(O[C@@H]4O[C@H](CO)[C@@H](O)[C@H](O)[C@H]4O)c(OC)c3)[C@H]2CO)ccc1O`, in the test on NIH3T3, the outcome was “inactive [at 17.4 µM]”. Besides, the Potency entry with C33A, in the test on CAOV3, in the test on Es-2, in the test with HeLa, with Hek293T and in the test on JEG-3 was “inactive” throughout. Also, the Potency entry with OV90, with PA-1, in the test with Tov-21-G and in the test with Tov112D was “inactive” each time. The result with CASKI was inactive.
Turning to `C=CC(C)(CCC=C(C)C)O[C@@H]1O[C@H](CO)[C@@H](O)[C@H](O)[C@H]1O` (some centres undefined), the call with NIH3T3 and in the test with CASKI was inactive. Also, the Potency result in the test on C33A, with Es-2, with HeLa, in the test on Hek293T, in the test with JEG-3 and in the test with OV90 was “inactive” each time. In addition, the Potency result in the test on PA-1, with SKOV3, in the test with Tov-21-G and in the test with Tov112D was “inactive” in each case.
In the case of `O=C(O)C(Cc1ccccc1)NC(=O)C1CCCN1` (stereo not drawn) (H-Pro-Phe-OH; configuration not given here), the outcome in the test on NIH3T3 and in the test with CASKI was inactive. Besides, the Potency entry in the test on C33A, with Es-2, with HeLa, in the test with Hek293T, in the test with JEG-3 and in the test with OV90 was “inactive” each time. Also, the Potency result in the test with PA-1, in the test on SKOV3, in the test with Tov-21-G and with Tov112D was “inactive” in each case.
Consider `CC1(C)[C@@H]2CC=C(CO[C@@H]3O[C@H](CO[C@@H]4OC[C@H](O)[C@H](O)[C@H]4O)[C@@H](O)[C@H](O)[C@H]3O)[C@H]1C2`, for which the Potency entry in the test on C33A, with CAOV3, in the test on Es-2, in the test on HeLa, in the test on Hek293T and with JEG-3 was “inactive” in each case. The Potency entry in the test on OV90, with PA-1, in the test with SKOV3, in the test with Tov-21-G and in the test on Tov112D was “inactive” in each case. Besides, the compound was classed as inactive in the test on CASKI.
As to `O=C(/C=C/C=C/c1ccc2c(c1)OCO2)N1CCCCC1`, the outcome in the test with NIH3T3 and in the test with CASKI was inactive. Besides, the Potency result in the test with C33A, in the test with CAOV3, in the test on HeLa, in the test on Hek293T, in the test on JEG-3 and in the test with Tov112D was “inactive” each time.
Turning to `Cc1ccccc1N1CCN(S(=O)(=O)C[C@]23CC[C@H](C[C@@H]2NC(=O)[C@@H](N)CCS(C)(=O)=O)C3(C)C)CC1`, the compound was called inactive in the test on NIH3T3 and with CASKI. Moreover, the Potency entry with C33A, with Es-2, in the test on HeLa, in the test with Hek293T, in the test with JEG-3 and in the test with OV90 was “inactive” in each case. Also, the Potency result with PA-1, with SKOV3, in the test on Tov-21-G and in the test with Tov112D was “inactive” throughout.
Turning to `CCCN1CCC[C@@H](c2cccc(S(C)(=O)=O)c2)C1`, the Potency result in the test on C33A, with Es-2, with HeLa, with Hek293T, with JEG-3 and in the test with OV90 was “inactive” each time. For the same compound, the Potency entry in the test on PA-1, in the test with SKOV3, in the test with Tov-21-G and in the test with Tov112D was “inactive” each time. Further, the compound was called inactive with CASKI.
In the case of `CC(NC(=O)CC(=O)O)C(=O)Nc1ccccc1C(N)=O` (centres undefined), the Potency entry in the test on C33A, in the test with CAOV3, with Es-2, with HeLa, with Hek293T and with JEG-3 was “inactive” each time. The Potency result in the test on OV90, in the test with PA-1, in the test on SKOV3, in the test with Tov-21-G and in the test on Tov112D was “inactive” each time.
In the case of `CC(=O)OC1(C)CC(O)C2(O)C=COC(OC3OC(CO)C(O)C(O)C3O)C12` (centres undefined), the Potency entry with C33A, with CAOV3, in the test with Es-2, in the test on HeLa, with Hek293T and in the test on JEG-3 was “inactive” each time. Moreover, the Potency result with OV90, in the test with PA-1, in the test on Tov-21-G and in the test on Tov112D was “inactive” in each case. The compound was classed as inactive in the test with CASKI.
For the compound `CC1=C2C3OC(=O)C(C)C3(O)CCC2(C)CCC1` (centres undefined), the call in the test with NIH3T3 and in the test on CASKI was inactive. For the same compound, the Potency result with C33A, in the test on Es-2, in the test with HeLa, in the test on Hek293T, in the test on JEG-3 and in the test with OV90 was “inactive” throughout. In addition, the Potency result in the test on PA-1, with SKOV3, with Tov-21-G and with Tov112D was “inactive” throughout.
In the case of `CC1=CCC[C@@H]2[C@](CCc3ccoc3)(C(=O)O)[C@H](C)CC[C@@]12C`, the Potency result in the test on C33A, with CAOV3, in the test on Es-2, with HeLa, in the test with Hek293T and in the test on JEG-3 was “inactive” in each case. For the same compound, the Potency entry in the test with OV90, in the test with PA-1, in the test with SKOV3, with Tov-21-G and in the test with Tov112D was “inactive” in each case. Moreover, in the test with CASKI, the call was inactive.
